The record followed here is PubChem BioAssay.

For some of these results: Entries with a potency or affinity are not part of this list. Activity calls are given as the source filed them.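 Rule for the calls, unless noted: active = mean duplicate potentiation above the buffer control mean plus 5 SD of buffer wells; inactive = the rest.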

A short description of assay [1]: thallium flux activation in parental CHO cells, counter-screen for KCNQ1 potentiator project (AID 493006;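 active = duplicate-averaged activation above buffer control mean plus 5 SD of those controls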;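 for activation: fluorescence ratio of max minus min over baseline after K+ and Tl+ depolarization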). Particulars: parental CHO-K1 cells, FluxOR thallium flux, at 10 µM; active compounds read high. A general note: Counterscreens check selectivity or assay interference.
In assay [2] the target is Potassium voltage-gated channel subfamily KQT member 1 (Homo sapiens) (UniProt P51787). Description: KCNQ1 potassium channel potentiators, confirmation, FluxOR thallium flux, CHO cells, duplicates (AID 493007;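 active = potentiation averaged over duplicate wells exceeding buffer-only control mean by more than 3 SD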;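 for outcome: cells depolarized by a potassium plus thallium sulfate stimulus after compound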;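 for potentiation: 0% = buffer-only wells and 100% = R-L3 activator control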). Particulars: KCNQ1 cell line, FluxOR thallium flux fluorescence, at 10 µM; active compounds read high, % of reference activator effect, buffer zero.
Sequence of Potassium voltage-gated channel subfamily KQT member 1 (Homo sapiens) (P51787 whole entry, looked up): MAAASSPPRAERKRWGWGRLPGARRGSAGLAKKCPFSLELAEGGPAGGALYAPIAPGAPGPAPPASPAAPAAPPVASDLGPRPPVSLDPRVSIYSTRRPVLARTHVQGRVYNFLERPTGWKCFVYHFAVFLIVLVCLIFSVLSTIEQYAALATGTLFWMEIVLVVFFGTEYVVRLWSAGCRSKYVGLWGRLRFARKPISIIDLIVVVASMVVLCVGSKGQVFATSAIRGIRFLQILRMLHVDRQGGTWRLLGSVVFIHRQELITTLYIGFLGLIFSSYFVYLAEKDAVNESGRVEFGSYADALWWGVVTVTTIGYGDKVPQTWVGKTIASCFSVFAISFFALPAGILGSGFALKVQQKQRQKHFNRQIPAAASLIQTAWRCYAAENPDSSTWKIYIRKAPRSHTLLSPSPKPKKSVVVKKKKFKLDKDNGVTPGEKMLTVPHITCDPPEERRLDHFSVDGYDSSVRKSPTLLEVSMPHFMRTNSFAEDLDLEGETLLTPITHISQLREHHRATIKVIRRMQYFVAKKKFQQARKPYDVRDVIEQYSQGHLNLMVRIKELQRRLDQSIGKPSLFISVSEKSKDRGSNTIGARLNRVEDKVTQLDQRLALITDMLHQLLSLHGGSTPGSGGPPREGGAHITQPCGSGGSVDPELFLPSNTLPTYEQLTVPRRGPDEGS
For assay [3], the target named is Potassium voltage-gated channel subfamily KQT member 2 (Rattus norvegicus) (UniProt O88943). Description: rat KCNQ2 channel potentiation, selectivity assay for KCNQ1 potentiator project, KCNQ2-CHO-K1 cells (AID 493009).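 Note: assay conditions were tuned for KCNQ1 rather than KCNQ2 modulators; signal is max minus min fluorescence divided by baseline after thallium stimulus.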 The conditions noted are these: FluxOR thallium flux fluorescence, at 10 µM; active compounds read high, scaled: buffer 0, activator control 100.
Sequence of Potassium voltage-gated channel subfamily KQT member 2 (Rattus norvegicus) (O88943 whole entry, looked up): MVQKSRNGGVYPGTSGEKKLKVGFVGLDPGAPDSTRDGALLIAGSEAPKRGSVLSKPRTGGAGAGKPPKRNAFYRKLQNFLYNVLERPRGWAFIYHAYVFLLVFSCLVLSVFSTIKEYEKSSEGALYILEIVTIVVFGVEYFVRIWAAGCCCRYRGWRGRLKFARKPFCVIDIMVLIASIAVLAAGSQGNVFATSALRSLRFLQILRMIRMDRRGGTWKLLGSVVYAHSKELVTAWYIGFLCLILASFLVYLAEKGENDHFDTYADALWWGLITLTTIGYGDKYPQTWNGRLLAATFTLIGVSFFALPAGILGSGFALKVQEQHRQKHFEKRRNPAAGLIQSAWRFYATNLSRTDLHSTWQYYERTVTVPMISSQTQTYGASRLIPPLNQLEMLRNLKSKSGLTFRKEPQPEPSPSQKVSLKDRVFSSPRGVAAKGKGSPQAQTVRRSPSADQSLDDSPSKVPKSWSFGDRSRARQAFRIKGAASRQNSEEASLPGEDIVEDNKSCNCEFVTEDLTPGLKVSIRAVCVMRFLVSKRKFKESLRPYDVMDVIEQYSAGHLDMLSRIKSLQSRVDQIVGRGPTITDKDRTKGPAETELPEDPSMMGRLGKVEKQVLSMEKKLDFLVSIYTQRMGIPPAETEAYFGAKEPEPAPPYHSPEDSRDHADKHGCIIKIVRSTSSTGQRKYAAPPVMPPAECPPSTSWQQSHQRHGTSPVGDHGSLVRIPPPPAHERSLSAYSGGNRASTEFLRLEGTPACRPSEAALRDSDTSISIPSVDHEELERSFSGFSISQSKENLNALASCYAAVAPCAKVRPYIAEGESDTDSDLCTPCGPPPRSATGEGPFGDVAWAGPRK
Assay [4] deals with TRPC4 beta (transient receptor potential cation channel C4), mouse. The experiment in a line: activators of mouse TRPC4 channel, confirmation, cell-based, Fluo4 calcium, HEK293 TRPC4beta/mu-opioid, duplicates, 10 µM (AID 2426;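 active = fluorescence ratio normalized to control raised more than 50% in primary screen plus both repeat runs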;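 note: percent rise of integrated ratio over buffer wells lacking compound which define 0%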). The conditions noted are these: Fluo4 calcium fluorescence, at 10 µM; active compounds read high.
Assay [5] concerns transient receptor potential cation channel C4 beta (TRPC4), mouse. Description: activators of mouse TRPC4 channel, confirmation, cell-based, second round, Fluo4, HEK293 TRPC4beta/mu-opioid, 1 µM (AID 2461;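 active = primary screen active and over 50% activation in each of two duplicate runs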;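 for activation: 0% = wells without test compound as baseline of integrated fluorescence ratio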). Particulars: Fluo4 calcium fluorescence, at 1 µM; active compounds read high.
Assay [6] relates to TRPC4 (transient receptor potential cation channel C4 beta), mouse. Description: positive allosteric modulators of mouse TRPC4, confirmation, cell-based, second round, Fluo-4, HEK293 TRPC4beta/mu-opioid, 1 µM (AID 2554;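 active = primary screen hit whose fluorescence ratio, in both repeats, exceeds the weak agonist control mean by 3 SD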). Particulars: DAMGO EC20, Fluo-4 calcium flux, at 1 µM; active compounds read high.
For assay [7], the system named is TRPC4 beta (transient receptor potential cation channel C4), mouse. The experiment in a line: positive allosteric modulators of mouse TRPC4, confirmation, cell-based, Fluo-4, HEK293 TRPC4beta/mu-opioid (AID 2555;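 active = primary screen hit whose calcium fluorescence ratio, in both repeats, exceeds the weak agonist control mean by 3 SD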). The conditions noted are these: DAMGO EC20, Fluo-4 calcium flux, at 10 µM; active compounds read high. Background: A change in cytosolic calcium serves as a functional read-out for many receptors and channels.

The target in assay [8] is Short transient receptor potential channel 4 (Mus musculus) (UniProt Q9QUQ5). Description: inhibitors of mouse TRPC4 channel, confirmation, cell-based, Fluo4, HEK293 TRPC4beta/mu-opioid (AID 2636;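 active = calcium signal cut by more than 3 SD below the full-agonist control yet still positive, in both repeats and the earlier primary screen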). Particulars: DAMGO, Fluo4 calcium flux, at 10 µM; active compounds read high.
Sequence of Short transient receptor potential channel 4 (Mus musculus) (Q9QUQ5 whole entry, looked up): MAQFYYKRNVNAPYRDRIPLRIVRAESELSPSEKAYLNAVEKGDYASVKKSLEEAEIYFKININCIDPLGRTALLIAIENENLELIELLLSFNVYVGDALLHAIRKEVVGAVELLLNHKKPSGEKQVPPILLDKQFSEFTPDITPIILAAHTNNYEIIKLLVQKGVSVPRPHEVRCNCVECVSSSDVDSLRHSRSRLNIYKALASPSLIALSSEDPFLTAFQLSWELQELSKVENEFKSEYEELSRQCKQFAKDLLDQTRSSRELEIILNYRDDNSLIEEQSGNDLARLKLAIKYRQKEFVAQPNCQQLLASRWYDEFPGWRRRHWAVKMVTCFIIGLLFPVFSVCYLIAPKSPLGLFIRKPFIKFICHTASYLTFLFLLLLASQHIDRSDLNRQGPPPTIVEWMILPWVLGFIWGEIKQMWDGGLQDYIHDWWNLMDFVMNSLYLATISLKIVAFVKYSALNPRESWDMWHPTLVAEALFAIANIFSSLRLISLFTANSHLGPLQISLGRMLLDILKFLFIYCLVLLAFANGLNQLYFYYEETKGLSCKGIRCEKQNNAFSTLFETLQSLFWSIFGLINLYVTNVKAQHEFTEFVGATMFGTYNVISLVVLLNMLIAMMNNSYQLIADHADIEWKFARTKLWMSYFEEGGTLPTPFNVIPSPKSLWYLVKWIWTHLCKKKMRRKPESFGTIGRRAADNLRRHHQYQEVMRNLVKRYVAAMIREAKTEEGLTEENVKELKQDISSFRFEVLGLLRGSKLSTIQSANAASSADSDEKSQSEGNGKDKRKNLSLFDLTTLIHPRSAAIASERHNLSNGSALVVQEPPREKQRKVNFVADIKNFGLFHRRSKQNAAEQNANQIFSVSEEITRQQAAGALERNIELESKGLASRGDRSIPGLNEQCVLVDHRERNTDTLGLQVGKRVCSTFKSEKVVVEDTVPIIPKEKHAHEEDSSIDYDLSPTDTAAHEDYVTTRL
Assay [9] has the same target. The experiment in a line: inhibitors of mouse TRPC4 channel, confirmation, cell-based, second round, Fluo4, HEK293 TRPC4beta/mu-opioid, 1 µM (AID 2637;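 active = calcium signal ratio cut to more than 3 SD under the fully stimulated control mean yet still positive, in both repeats and the primary screen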;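 for inhibition: percent of integrated ratio relative to wells lacking test compound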). Particulars: Fluo4 calcium flux, DAMGO, at 1 µM; active compounds read high.
Assay [10] shares this target. The experiment in a line: TRPC4 positive allosteric modulators, dose response, cell-based, HEK293 TRPC4/mu-opioid, Fluo-4 calcium, EC20 DAMGO (AID 434941;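 active = earlier screen potentiator hit that boosts the TRPC4 ion channel at some dose, with a dose response; inactive = no potentiation, no dose response, or not a prior hit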;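 note: calcium entry triggered by an EC20 dose of DAMGO at the co-expressed mu-opioid receptor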).
Assay [11] has the same target. Description: mouse TRPC4 channel inhibitors, dose response, cell-based, HEK293 TRPC4/mu-opioid, Fluo-4 calcium (AID 434942;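 active = primary screen inhibitor hit that blocks the TRPC4 channel at some tested dose, yielding a dose curve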).
The target of assay [12] is Short transient receptor potential channel 6 (Mus musculus) (UniProt Q61143). The experiment in a line: inhibition of mouse TRPC6 channel, confirmation, selectivity assay for TRPC4 inhibitor project, cell-based, HEK293, membrane potential dye, duplicate (AID 434948;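 active = active in primary screen and both duplicates, each dropping signal beyond three positive-control SD with fluorescence still positive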). The conditions noted are these: HEK293 TRPC6, membrane potential dye fluorescence, at 10 µM; inhibition: active compounds read high, stimulated with maximal-effect acetylcholine unless noted; outcome: stimulated with maximal-effect acetylcholine unless noted.
Sequence of Short transient receptor potential channel 6 (Mus musculus) (Q61143 whole entry, looked up): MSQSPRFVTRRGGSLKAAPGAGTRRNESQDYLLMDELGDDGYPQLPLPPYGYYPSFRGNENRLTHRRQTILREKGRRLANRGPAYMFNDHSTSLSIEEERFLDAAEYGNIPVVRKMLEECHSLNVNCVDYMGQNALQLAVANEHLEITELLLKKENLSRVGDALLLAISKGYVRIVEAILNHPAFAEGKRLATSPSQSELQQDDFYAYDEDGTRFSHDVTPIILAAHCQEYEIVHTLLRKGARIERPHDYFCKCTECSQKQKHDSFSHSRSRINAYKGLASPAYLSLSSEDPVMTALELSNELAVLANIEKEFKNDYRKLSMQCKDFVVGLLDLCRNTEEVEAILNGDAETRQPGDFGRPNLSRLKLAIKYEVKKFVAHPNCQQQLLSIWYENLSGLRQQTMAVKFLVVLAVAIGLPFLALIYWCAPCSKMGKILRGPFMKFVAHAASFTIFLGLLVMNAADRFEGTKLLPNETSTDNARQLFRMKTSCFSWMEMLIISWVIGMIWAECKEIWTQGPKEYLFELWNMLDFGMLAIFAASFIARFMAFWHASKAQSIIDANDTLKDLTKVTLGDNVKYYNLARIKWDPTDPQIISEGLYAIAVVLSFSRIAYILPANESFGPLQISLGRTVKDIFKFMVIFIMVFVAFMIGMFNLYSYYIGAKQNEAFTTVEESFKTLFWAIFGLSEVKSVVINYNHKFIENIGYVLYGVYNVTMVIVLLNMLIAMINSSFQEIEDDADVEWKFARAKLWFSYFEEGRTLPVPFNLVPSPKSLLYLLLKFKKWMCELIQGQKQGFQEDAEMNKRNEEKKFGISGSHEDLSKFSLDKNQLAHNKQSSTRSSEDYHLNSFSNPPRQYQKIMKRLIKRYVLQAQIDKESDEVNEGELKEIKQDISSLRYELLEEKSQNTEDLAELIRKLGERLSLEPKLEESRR

Assay [13] has the same target. Description: activation of mouse TRPC6 channel, confirmation, selectivity assay for TRPC4 activator project, cell-based, HEK293, membrane potential dye, duplicate (AID 434950;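 active = membrane potential signal rise above negative control mean plus 3 SD in both duplicates, also active in the earlier TRPC4 screen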;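 for activation: 0% = buffer only wells and 100% = acetylcholine maximal-effect wells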). Particulars: HEK293 TRPC6, membrane potential fluorescence, at 10 µM; active compounds read high.
For assay [14] the target is unchanged. Description: TRPC6 potentiation by TRPC4 potentiator hits, confirmation, selectivity assay for TRPC4 potentiator project, HEK293 cells, membrane potential dye, duplicate (AID 434952;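 active = compound raising the membrane signal above positive-control mean plus 3 SD in both repeats, and a primary screen hit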). Particulars: HEK293 TRPC6, membrane potential dye fluorescence, at 10 µM; maximal acetylcholine added after compound unless noted.
In assay [15] the target is Short transient receptor potential channel 4 (Mus musculus) (UniProt Q9QUQ5). Description: calcium flux activators in TRPC4/5HT1a cells, counter-screen for TRPC4 activator project, cell-based, second counter screen, HEK293 TRPC4/5HT1a, Fluo-4 (AID 434977;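 active = calcium signal rise above buffer-control mean plus 5 SD in both duplicates, and also a hit in the primary screen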;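 for activation: plate controls were assay buffer for no effect and maximal serotonin response for full effect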). Particulars: Fluo-4 calcium flux, at 10 µM; active compounds read high.
Assay [16] is described as follows: calcium flux inhibitors in TRPC4/5HT1a cells, confirmation, counter-screen for TRPC4 inhibitor project, cell-based, second counter screen, HEK293 TRPC4/5HT1a, Fluo-4 (AID 434978;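 active = primary screen active whose calcium signal fell more than 3 SD beyond the full-serotonin control mean in both duplicate plates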;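 note: serotonin given first at submaximal then at maximal dose after compound preincubation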). The conditions noted are these: Fluo-4 calcium flux, at 10 µM; inhibition: active compounds read high, serotonin added to trigger calcium flux unless noted; outcome: serotonin added to trigger calcium flux unless noted.

In assay [17] the test system is TRPC4 (mouse), co-expressed with 5HT1a in HEK293. The experiment in a line: calcium flux potentiators in TRPC4/5HT1a cells, confirmation, counter-screen for TRPC4 potentiator project, cell-based, second counter screen, HEK293 TRPC4/5HT1a, Fluo-4 (AID 434979;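 active = signal rise over 3 SD above mean of control wells given weak agonist, in both repeats and first screen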). Particulars: Fluo-4 calcium flux, at 10 µM; outcome: serotonin added at its EC20 dose unless noted; potentiation: active compounds read high, serotonin added at its EC20 dose unless noted.

A short description of assay [18]: calcium flux activation in mu-opioid HEK293 cells, confirmation, counter-screen for TRPC4 activator project, cell-based, HEK293 mu-opioid receptor line (AID 449723;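 active = hit in primary screen, with calcium signal over 5 SD above buffer well mean in both duplicates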;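 note: counter screen cells carry the mu-opioid receptor alone and lack TRPC4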). Particulars: Fluo-4 calcium fluorescence, at 10 µM; active compounds read high.
Assay [19] in a line: calcium flux enhancement in mu-opioid HEK293 cells, confirmation, counter-screen for TRPC4 allosteric potentiator project, cell-based, HEK293 mu-opioid receptor line (AID 449724;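 active = calcium signal rise more than 3 SD above the low-dose agonist control mean, in both duplicate plates and the primary screen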;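 note: HEK293 cells carrying mu-opioid receptor only with no TRPC4 channel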). Particulars: Fluo-4 calcium flux, at 10 µM; compound added before EC20 DAMGO stimulus unless noted.

The term inhibition denotes the share of the control response that was lost under treatment.

On to `C=C(C)[C@@]12OC3(c4ccccc4)O[C@@H]1C1[C@@H]4O[C@]4(CO)[C@@H](O)[C@]4(O)C(=O)C(C)=C[C@H]4[C@@]1(O3)[C@H](C)[C@H]2OC(=O)/C=C/C=C/c1ccccc1` (stereo not given in full), for which the outcome in assay [1], in assay [2] and in assay [3] was inactive.
In the case of `CC1(C)CC(CCNCc2ccc3c(c2)OCO3)(Cc2ccccc2)CCO1` (stereo not given), the activation in [4] is 169% (active); in assay [13], 70% (active); in assay [15], 5.46% (active). Besides, the outcome in assay [5], in assay [6], in assay [7], in assay [8], in assay [9] and in [10] was inactive. Further, the outcome in assay [11], in assay [12], in [14], in assay [16], in assay [17] and in assay [18] was inactive. For the same compound, the outcome in assay [19] was inactive.
As for `CN(C)C(CNC(=O)Cc1c(Cl)cccc1Cl)c1ccccc1` (stereo not given), the activation in assay [4] is 148% (active); in [5] it was 86% (active); in assay [13], 57.5% (active). Also, the result in assay [6], in [7], in assay [8], in assay [9], in assay [10] and in assay [11] was inactive. Further, the compound was classed as inactive in [12], in [14], in assay [15], in assay [16], in [17] and in assay [18]. The result in assay [19] was inactive.
For the compound `O=[N+]([O-])c1ccc(N2CCNCC2)c2ncccc12`, the activation in assay [4] is 69% (active); in [5], 64% (active); in assay [15] it was 38% (active). Moreover, the potentiation in assay [6] was 19% (active); in assay [7] it was 23% (active); in [17] it was 11% (active). The outcome in [8], in assay [9], in [10], in [11], in [12] and in [13] was inactive. The outcome in assay [14], in assay [16], in [18] and in assay [19] was inactive.
In the case of `O=[N+]([O-])c1cc2c(cc1CNCCc1ccc3c(c1)OCO3)OCO2`, the activation in [4] is 62% (active). The result in assay [5], in assay [6], in [7], in [10], in assay [13] and in assay [15] was inactive. For the same compound, the outcome in assay [18] was inactive. Also, the inhibition was 91% (active) in [8] and 39% (active) in [9]. Moreover, the outcome in assay [12], in assay [14], in [16], in assay [17] and in assay [19] was “inactive [setting not given]” each time.
With `O=C(CCCN1CCC2(CC1)C(=O)NCN2c1ccccc1)c1ccc(F)cc1`, the activation was 193% (active) in assay [4]; 39.5% (active) in assay [13]; 86.7% (active) in [15]; 48% (active) in assay [18]; 336% (active) in assay [1]. The result in assay [5], in assay [6], in assay [7], in assay [8], in assay [9] and in assay [10] was inactive. Further, the result in assay [11], in assay [12], in [14], in assay [16], in assay [17] and in assay [19] was inactive. The potentiation in assay [2] was 55.5% (active); in [3], 323% (active).
As to `CNc1ccc2oc(C[C@H]3O[C@@]4(CC[C@H]3C)O[C@H]([C@H](C)C(=O)c3ccc[nH]3)[C@H](C)C[C@H]4C)nc2c1C(=O)O`, in assay [1], the activation is 144% (active). The results for the potentiation in assay [2] and in [3] were 89% (active) and 210% (active), respectively.
As for `O=C(c1ccc(-c2ccccc2)cc1)C1CCCN(Cc2ccn[nH]2)C1` (stereo not given), the result in [1], in [2] and in [3] was inactive.
Consider `COc1ccc(C(=O)OC2CC[C@@]3(C)C4CCC5[C@]6(O)CC(O)[C@@]7(O)C(CN8CC(C)CCC8[C@@]7(C)O)[C@]6(O)C[C@@]53O[C@]24O)cc1OC` (stereo not given in full), for which the result in assay [1] was inactive. Moreover, the values for the potentiation in [2] and in assay [3] were 25.5% (active) and 160% (active), respectively.
Turning to `CC1=CC2/C=C(\C)CCC(O)C(O)/C=C/C(=O)C23C(=O)NC(CC(C)C)C3C1C` (stereo not given), the outcome in assay [1] and in [3] was inactive. The potentiation in assay [2] was 23% (active).
`Nc1ncnc2c1ccn2[C@@H]1O[C@H](CO)[C@@H](O)[C@H]1O`: the outcome in assay [1], in assay [2] and in assay [3] was inactive.
